In PubChem BioAssay (EPA / NIEHS) one finds outcome and AC50 data, which are given here for 40 molecules.

The source made the active and inactive calls. The calls were made as follows: active = hit-call score of the fitted dose curve at least 0.9, where 1 is the maximum; inactive = score below 0.9.

Sequence of Nuclear respiratory factor 1 (Homo sapiens) (Q16656 whole entry, looked up): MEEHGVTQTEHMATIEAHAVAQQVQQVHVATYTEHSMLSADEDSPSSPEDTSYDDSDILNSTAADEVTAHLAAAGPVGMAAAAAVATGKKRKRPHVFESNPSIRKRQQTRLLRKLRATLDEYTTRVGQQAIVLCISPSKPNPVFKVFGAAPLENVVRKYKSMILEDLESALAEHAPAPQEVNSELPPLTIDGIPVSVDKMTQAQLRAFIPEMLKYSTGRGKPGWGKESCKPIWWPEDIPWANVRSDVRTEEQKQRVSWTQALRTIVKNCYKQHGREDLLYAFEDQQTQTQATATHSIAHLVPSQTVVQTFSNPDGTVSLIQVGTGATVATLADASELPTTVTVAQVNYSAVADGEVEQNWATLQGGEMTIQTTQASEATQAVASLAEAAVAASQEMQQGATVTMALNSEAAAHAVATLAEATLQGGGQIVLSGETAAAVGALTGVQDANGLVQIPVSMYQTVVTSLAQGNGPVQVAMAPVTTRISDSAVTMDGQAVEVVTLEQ

In the assay the target is Nuclear respiratory factor 1 (Homo sapiens) (UniProt Q16656). Briefly: ATG_NRF1_CIS: Attagene CIS-FACTORIAL HepG2 Assay for human Nuclear Respiratory Factor 1 (NRF1) Orphan Gene (AID 2282987). As to conditions: HepG2 NRF1 cis-element reporter, Attagene multiplex; actives raise or lower the signal. The procedure:
ATG_CIS is a cell-based, multiplexed-readout assay that uses HepG2, a human liver cell line, with measurements taken at 24 hours after chemical dosing in a 24-well plate.ATG_NRF1_CIS is one of 52 assay component(s) measured or calculated from the ATG_CIS assay. It is designed to make measurements of mRNA induction, a form of inducible reporter, as detected with fluorescence intensity signals by Reverse transcription polymerase chain reaction (RT-PCR) and Capillary electrophoresis technology.Data from the assay component ATG_NRF1_CIS was analyzed into 1 assay endpoint. This assay endpoint, ATG_NRF1_CIS, was analyzed with bidirectional fitting relative to DMSO as the negative control and baseline of activity. Using a type of inducible reporter, measures of mRNA for gain or loss-of-signal activity can be used to understand the reporter gene at the transcription factor-level as they relate to the gene NRF1. Furthermore, this assay endpoint can be referred to as a primary readout, because this assay has produced multiple assay endpoints where this one serves a reporter gene function. To generalize the intended target to other relatable targets, this assay endpoint is annotated to the dna binding intended target family, where the subfamily is nuclear respiratory factors.
Human liver HepG2 cells are transiently transfected with multiple reporter transcription units (MRTUs) in 6-well plates using FuGene 6 reagent (Roche; 3 ml FuGene/1 mg DNA). The MRTU constructs are regulated by a cis-regulating element (promoter). […] A major difference between the CIS and TRANS system is that in CIS activities of endogenous TFs are measured, whereas the TRANS assay evaluates changes in activities of exogenous, chimeric NR-Gal4 proteins. […] At the end of 24 hour incubation, total RNA was isolated using TriZol reagent (Invitrogen). The isolated RNA is then reverse-transcribed using oligo(dT) primer and Mo-MLV reverse transcriptase (Invitrogen) with DNAse I (Ambion) treatment for 30 min. The one-tenth of the produced cDNA was amplified by PCR using Taq DNA polymerase (Invitrogen) and two reporter sequence-specific primers. The PCR products were fluorescently labeled by primer extension with 6-arboxyfluorescein (6-FAM) 5'-labeled reporter sequence-specific primer (2 min at 95 C, 20 s at 68 C and 10 min at 72 C) and these products were digested with 5U of HpaI (New England Biolabs) for 2h at 37 C. The fragments were purified using Qiaquick PCR columns (Qiagen), analyzed on an ABI 3130xL genetic analyzer (Applied Biosystems) with peak positions identified by using a set of X-rhodamine (ROX)-labeled MapMarker1000 molecular weight standards (BioVentures). The raw capillary electrophoresis data was processed using Attagraph software (Attagene).
As to `CCOC(=O)N1CCC(=C2c3ccc(Cl)cc3CCc3cccnc32)CC1`, the molecule was called inactive.
For the molecule `CC[C@H]1OC(=O)[C@H](C)[C@@H](O[C@H]2C[C@@](C)(OC)[C@@H](O)[C@H](C)O2)[C@H](C)[C@@H](O[C@@H]2O[C@H](C)C[C@H](N(C)C)[C@H]2O)[C@](C)(O)C[C@@H](C)C(=NOCOCCOC)[C@H](C)[C@@H](O)[C@]1(C)O`, the outcome was inactive.
As for `CC(C)(C)C1CCCCC1=O` (stereo not given), the molecule was called inactive.
The same measure, in the same setting: as for `C=C[C@](C)(O)CC[C@@H]1[C@@]2(C)CCCC(C)(C)[C@@H]2CC[C@@]1(C)O`, the entry is “inactive”.
Still for that read-out and setting: as for `O=c1[nH]c(=O)c2[nH]c(=O)[nH]c2[nH]1`, the entry is “inactive”; as for `NC(=O)OCC(COC(N)=O)c1ccccc1`, “inactive”; as for `Cc1cccc(C(=O)O)c1`, “inactive”.
On the same count and under the same terms, as for `Nc1ccc(N)c(Cl)c1`, the entry is “inactive”.
In the case of `CCN(CC#N)c1cccc(C)c1`, the molecule was called inactive.
Same read-out and setting: as for `CC1=Nc2ccc3ccccc3c2C1(C)C`, the entry is “inactive”.
On the same count and under the same terms, under `CCCCOCCOC(=O)COc1nc(Cl)c(Cl)cc1Cl` stands “inactive”; under `CCCOCCOCCOCCO`, “inactive”.
As to `O=[N+]([O-])c1ccc(CO)cc1`, the result was inactive.
As to `COc1ccc([C@@H]2CC(=O)c3c(O)cc(O[C@@H]4O[C@H](CO[C@@H]5O[C@@H](C)[C@H](O)[C@@H](O)[C@H]5O)[C@@H](O)[C@H](O)[C@H]4O)cc3O2)cc1OC`, the call was inactive.
On to `CNC(=S)NN`, for which the result was inactive.
On the same count and under the same terms, as for `Cc1ccc(C2OC[C@@H]3OC(c4ccc(C)cc4)O[C@H]([C@H](O)CO)[C@@H]3O2)cc1` (stereo not given in full), the entry is “inactive”; as for `Cc1ccc2c(c1)C(=O)c1ccccc1C2=O`, “inactive”; as for `O=C(O)Cc1c(Cl)ccc(Cl)c1Cl`, “inactive”.
Same read-out and setting: as for `CC(C)=CCC[C@H](C)CCO`, the entry is “inactive”.
On the same count and under the same terms, as for `Cc1ccc([N+](=O)[O-])cc1S(=O)(=O)O`, the entry is “inactive”; as for `COCc1c(C(C)C)nc(C(C)C)c(/C=C/[C@@H](O)C[C@@H](O)CC(=O)O)c1-c1ccc(F)cc1`, “inactive”.
For `C[Si](C)(C)O[Si](O)(O)O`, the result was inactive.
As for `CC1(C)O[C@@H]2C[C@H]3[C@@H]4C[C@H](F)C5=CC(=O)C=C[C@]5(C)[C@@]4(F)[C@@H](O)C[C@]3(C)[C@]2(C(=O)CO)O1`, the call was inactive.
For `COC(=O)/C=C/C(C)=C\C=C\C(C)=C\C=C\C=C(C)\C=C\C=C(C)\C=C\C(=O)O`, the call was inactive.
On the same count and under the same terms, under `Nc1ccc(Oc2ccc(N)c(N)c2)cc1` stands “inactive”; under `O=Nc1ccc(O)cc1`, “inactive”.
The same measure, in the same setting: under `O=C(O)CCCC[C@@H]1SC[C@@H]2NC(=O)N[C@@H]21` stands “inactive”; under `COC=O`, “inactive”; under `OCCNCc1ccccc1`, “inactive”.
`OC1CCCCCCCCCCC1`: the result was inactive.
For `O=C1Nc2ccccc2C1(c1ccc(O)cc1)c1ccc(O)cc1`, the outcome was inactive.
On to `Cc1oncc1C(=O)Nc1ccc(C(F)(F)F)cc1`, for which the molecule was called inactive.
Same read-out and setting: as for `C=C[Si](OC(C)=O)(OC(C)=O)OC(C)=O`, the entry is “inactive”.
For the molecule `CCCCCCCCCCCCCCCC[N+](C)(C)CC`, the concentration at half-maximal activity (AC50) (usually the midpoint of the concentration-response curve, whichever way the signal moves) is 9.68 µM (active).
Consider `CCCCCCCCCCOS(=O)(=O)O`, for which the outcome was inactive.
As for `CC(=O)[C@@]1(O)CC[C@H]2[C@@H]3C[C@H](C)C4=CC(=O)C=C[C@]4(C)[C@@]3(F)[C@@H](O)C[C@@]21C`, the molecule was classed as inactive.
For the molecule `c1ccc2c(c1)ccc1cc3c(ccc4ccccc43)cc12`, the molecule was called inactive.
Still for that read-out and setting: under `S=C(NC1CCCCC1)NC1CCCCC1` stands “inactive”.
Same read-out and setting: as for `CCCCCCCOC(=O)CCC`, the entry is “inactive”; as for `CC(C)C1=CC2=CC[C@@H]3[C@](C)(CCC[C@@]3(C)C(=O)O)[C@H]2CC1`, “inactive”.
